Source: PubChem BioAssay (Tox21)
“And” between values parts separate entries of the source, which are not always exact repeats. Equal values may be shown once. Records with an inconclusive call do not appear. More than one record can exist for a structure, and the calls need not agree. The source made the active and inactive calls. Unless noted, calls follow the shape of the dose curve; as a rule, active = well fitted curve in the direction sought with a large enough effect in the repeat runs; inconclusive = weak or mixed curves; inactive = no such curve, though single readings can be large; an effect the other way counts as inactive or inconclusive.

What was measured:
[1] = biological target: Aryl hydrocarbon receptor (Homo sapiens) (UniProt P35869); assay: qHTS assay to identify small molecule that activate the aryl hydrocarbon receptor (AhR) signaling pathway (AID 743085); also: nearly all actives have a fitted effect of over 15% in size; also: potency is read from the fitted curve at half-maximal effect;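 as to activation: HG2L7.5c1 human HepG2 liver cells with stably integrated DRE-driven firefly reporter; series mostly up to about 70 µM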
Aryl hydrocarbon receptor (Homo sapiens), sequence (P35869 whole entry, looked up): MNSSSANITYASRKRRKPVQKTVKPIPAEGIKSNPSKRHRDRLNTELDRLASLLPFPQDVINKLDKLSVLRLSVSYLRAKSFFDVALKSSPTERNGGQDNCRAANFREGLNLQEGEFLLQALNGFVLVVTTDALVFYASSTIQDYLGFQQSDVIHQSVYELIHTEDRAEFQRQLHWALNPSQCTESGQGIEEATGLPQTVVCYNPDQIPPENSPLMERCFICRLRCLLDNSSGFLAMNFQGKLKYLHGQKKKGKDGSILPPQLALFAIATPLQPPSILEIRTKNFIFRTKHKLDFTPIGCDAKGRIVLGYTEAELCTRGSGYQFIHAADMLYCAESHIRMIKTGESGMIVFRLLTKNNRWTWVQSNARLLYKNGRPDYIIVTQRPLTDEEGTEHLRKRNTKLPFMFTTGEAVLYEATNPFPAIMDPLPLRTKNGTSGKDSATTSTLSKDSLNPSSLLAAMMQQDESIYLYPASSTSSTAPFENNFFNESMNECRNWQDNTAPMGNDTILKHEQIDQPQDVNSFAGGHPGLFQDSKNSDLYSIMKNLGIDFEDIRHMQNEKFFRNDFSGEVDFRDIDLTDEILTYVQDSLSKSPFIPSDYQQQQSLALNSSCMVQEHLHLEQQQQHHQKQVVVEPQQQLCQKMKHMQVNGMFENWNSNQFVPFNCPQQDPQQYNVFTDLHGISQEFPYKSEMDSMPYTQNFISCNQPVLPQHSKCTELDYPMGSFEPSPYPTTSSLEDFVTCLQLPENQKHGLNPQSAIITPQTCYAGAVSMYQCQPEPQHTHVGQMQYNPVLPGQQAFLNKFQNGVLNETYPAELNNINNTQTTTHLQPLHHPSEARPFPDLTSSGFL
Summary of the method: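 Compounds were tested in HepG2 hepatocellular carcinoma cells harbouring a stably integrated luciferase gene under control of 20 DREs. Increased reporter signal after 24 h treatment at 37C was taken as AhR activation.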

[2] = qHTS assay to identify small molecule antagonists of the peroxisome proliferator-activated receptor gamma (PPARg) signaling pathway - cell viability counter screen (AID 743194); also: nearly all actives have a fitted effect of over 55% in size; also: potency is read from the fitted curve at half-maximal effect
Summary of the method: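 PPARg-UAS-bla HEK293H cells were plated, rested 5 h at 37 C, then treated with compounds plus rosiglitazone (50 nM final) for 17 h at 37 C; viability was then read by CellTiter-Glo luminescence after 30 min at room temperature.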

[3] = qHTS assay for small molecule agonists of the antioxidant response element (ARE) signaling pathway - cell viability counter screen (AID 743203; calls by dose curve; also: nearly all actives have a fitted effect of over 55% in size; also: potency is read from the fitted curve at half-maximal effect)
Summary of the method: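 Following 16 hrs of compound treatment at 37C, HepG2 cells with an ARE-controlled beta-lactamase gene were lysed with CellTiter-Glo. Luminescence was read after 30 min at room temperature.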

[4] = qHTS assay for small molecule activators of the heat shock response signaling pathway - cell viability counter screen (AID 743209); also: nearly all actives have a fitted effect of over 50% in size; also: potency is read from the fitted curve at half-maximal effect
Summary of the method: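 Readout: CellTiter-Glo luminescence, 30 min at room temperature. System: HSE-bla HeLa cells, 1500/well, plated overnight. Treatment: compounds in DMSO, 5 h at 37 C.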

[5] = qHTS assay to identify small molecule antagonists of the peroxisome proliferator-activated receptor delta (PPARd) signaling pathway - cell viability counter screen (AID 743213); also: nearly all actives have a fitted effect of over 50% in size; also: potency is read from the fitted curve at half-maximal effect
Summary of the method: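 HEK293H cells with the PPARd UAS-bla reporter, co-treated 17 h at 37 C with compounds and L165041 (300 nM final), were lysed with CellTiter-Glo. Luminescence indicated viable cell content.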

[6] = qHTS assay to identify small molecule agonists of the farnesoid-X-receptor (FXR) signaling pathway - cell viability counter screen (AID 743218); also: nearly all actives have a fitted effect of over 45% in size; also: potency is read from the fitted curve at half-maximal effect
Summary of the method: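 Parallel cytotoxicity test: compound-treated (16 h, 37 C) HEK 293T FXR-bla reporter cells were lysed with CellTiter-Glo and luminescence recorded.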

[7] = qHTS assay to identify small molecule antagonists of the farnesoid-X-receptor (FXR) signaling pathway - cell viability counter screen (AID 743221; active = well fitted cell-killing curve with a large enough effect in the repeat runs, not every such curve was filed as active; also: nearly all actives have a fitted effect of over 50% in size; also: potency is read from the fitted curve at half-maximal effect)
Summary of the method: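 Multiplexed counter screen: viability of FXR-bla HEK 293T cells under agonist stimulation by chenodeoxycholic acid (50 uM, final) and test compound for 16 h at 37 C, measured by CellTiter-Glo luminescence in the reporter wells.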

[8] = qHTS assay to identify small molecule agonists of the vitamin D receptor (VDR) signaling pathway - cell viability counter screen (AID 743224); also: nearly all actives have a fitted effect of over 50% in size; also: potency is read from the fitted curve at half-maximal effect
Summary of the method: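 Plated VDR-bla cells (4 h, 37C) received compound, incubated 16 h, then LiveBLAzer substrate 2 h RT; CellTiter-Glo added afterwards, luminescence read at 30 min.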

[9] = biological target: Peroxisome proliferator-activated receptor gamma (Homo sapiens) (UniProt P37231); assay: qHTS assay to identify small molecule agonists of the peroxisome proliferator-activated receptor gamma (PPARg) signaling pathway (AID 743094; active = well fitted activation curve with a large enough effect in the signal ratio in the repeat runs, not every such curve was filed as active; the % refers to the signal ratio)
Peroxisome proliferator-activated receptor gamma (Homo sapiens), sequence (P37231 whole entry, looked up): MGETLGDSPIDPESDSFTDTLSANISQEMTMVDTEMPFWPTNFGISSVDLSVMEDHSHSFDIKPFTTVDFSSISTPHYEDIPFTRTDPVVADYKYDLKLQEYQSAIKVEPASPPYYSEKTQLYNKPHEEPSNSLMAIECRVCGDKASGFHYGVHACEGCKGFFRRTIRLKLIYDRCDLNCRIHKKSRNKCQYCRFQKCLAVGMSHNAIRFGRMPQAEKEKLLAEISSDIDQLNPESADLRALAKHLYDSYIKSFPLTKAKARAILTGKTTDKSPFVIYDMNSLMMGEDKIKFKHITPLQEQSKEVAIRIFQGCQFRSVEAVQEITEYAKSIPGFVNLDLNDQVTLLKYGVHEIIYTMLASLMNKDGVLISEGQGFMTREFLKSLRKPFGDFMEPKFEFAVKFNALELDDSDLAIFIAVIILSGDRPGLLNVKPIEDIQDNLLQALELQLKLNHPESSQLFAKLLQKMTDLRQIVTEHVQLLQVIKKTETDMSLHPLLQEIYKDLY
Summary of the method: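 Compounds dissolved in DMSO were added to PPARg UAS-bla HEK293H cells for 17 h at 37C, and reporter expression was quantified by fluorescence intensity after 1 h with LiveBLAzer B/G FRET substrate.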

[10] = qHTS assay for small molecule agonists of the antioxidant response element (ARE) signaling pathway (AID 743202; active = well fitted activation curve with a large enough effect in the signal ratio in the repeat runs, not every such curve was filed as active; the % refers to the signal ratio; also: potency is read from the fitted curve at half-maximal effect)
Summary of the method: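 Compounds delivered in DMSO to ARE-bla HepG2 cells (2,000 cells/well, pre-incubated 5 h) and left 16 h at 37 C. LiveBLAzer B/G FRET substrate then added for 2 h at RT before fluorescence reading.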

[11] = biological target: Peroxisome proliferator-activated receptor delta (Homo sapiens) (UniProt Q03181); assay: qHTS assay to identify small molecule agonists of the peroxisome proliferator-activated receptor delta (PPARd) signaling pathway (AID 743212; calls by dose curve; also: potency is read from the fitted curve at half-maximal effect)
Peroxisome proliferator-activated receptor delta (Homo sapiens), sequence (Q03181 whole entry, looked up): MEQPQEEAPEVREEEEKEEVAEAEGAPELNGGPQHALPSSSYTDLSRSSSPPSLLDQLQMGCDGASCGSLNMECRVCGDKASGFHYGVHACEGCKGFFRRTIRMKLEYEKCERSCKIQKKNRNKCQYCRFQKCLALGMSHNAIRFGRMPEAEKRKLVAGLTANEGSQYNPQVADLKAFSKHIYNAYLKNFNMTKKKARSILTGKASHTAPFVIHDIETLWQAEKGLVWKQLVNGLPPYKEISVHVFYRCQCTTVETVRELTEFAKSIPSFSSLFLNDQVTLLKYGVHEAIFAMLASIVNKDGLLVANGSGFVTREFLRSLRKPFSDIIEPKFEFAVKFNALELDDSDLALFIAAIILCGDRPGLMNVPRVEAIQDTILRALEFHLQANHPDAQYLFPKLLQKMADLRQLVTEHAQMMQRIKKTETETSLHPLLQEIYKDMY
Summary of the method: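 A PPARd-bla HEK293H line with beta-lactamase under an Upstream Activator Sequence is treated with compounds at 37 C. Substrate loading for 2 h at room temperature precedes the fluorescence measurement.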

[12] = biological target: Vitamin D3 receptor (Homo sapiens) (UniProt P11473); assay: qHTS assay to identify small molecule agonists of the vitamin D receptor (VDR) signaling pathway (AID 743222; calls by dose curve)
Vitamin D3 receptor (Homo sapiens), sequence (P11473 whole entry, looked up): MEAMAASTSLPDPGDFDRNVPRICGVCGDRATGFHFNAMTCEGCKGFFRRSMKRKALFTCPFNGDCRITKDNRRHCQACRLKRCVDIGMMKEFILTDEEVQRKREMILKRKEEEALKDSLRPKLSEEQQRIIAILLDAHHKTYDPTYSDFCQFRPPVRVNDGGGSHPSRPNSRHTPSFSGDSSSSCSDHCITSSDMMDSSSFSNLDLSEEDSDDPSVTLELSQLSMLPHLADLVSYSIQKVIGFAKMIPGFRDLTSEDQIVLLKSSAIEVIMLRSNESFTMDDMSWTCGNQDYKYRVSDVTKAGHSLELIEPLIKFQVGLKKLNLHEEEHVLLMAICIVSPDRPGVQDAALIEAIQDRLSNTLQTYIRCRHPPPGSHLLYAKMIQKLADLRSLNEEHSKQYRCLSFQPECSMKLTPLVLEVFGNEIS
Summary of the method: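 In VDR-bla cells, compound-induced beta-lactamase expression is quantified by FRET substrate fluorescence. Treatment lasts 16 h at 37C; substrate develops 2 h at room temperature.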

[13] = biological target: Peroxisome proliferator-activated receptor gamma (Homo sapiens) (UniProt P37231); assay: qHTS assay to identify small molecule antagonists of the peroxisome proliferator-activated receptor gamma (PPARg) signaling pathway (AID 743191; calls by dose curve; also: series mostly up to about 63 µM; nearly all actives have a fitted effect of over 30% in size)
Summary of the method: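 GeneBLAzer PPARg UAS-bla HEK293H cells carrying a UAS-driven beta-lactamase reporter were plated at 3000 cells/well, preincubated 5 h at 37C, then given compound for 17 h at 37C; LiveBLAzer B/G FRET substrate was read after 1 h at room temperature.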

[14] = qHTS assay to identify small molecule agonists of the peroxisome proliferator-activated receptor delta (PPARd) signaling pathway - cell viability counter screen (AID 743211); also: nearly all actives have a fitted effect of over 55% in size; also: potency is read from the fitted curve at half-maximal effect
Summary of the method: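 Counter screen for cytotoxicity run in parallel with the PPARd reporter screen. Beta-lactamase reporter HEK293H cells exposed to compounds 17 h; ATP-based CellTiter-Glo luminescence quantified viability.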

[15] = biological target: Peroxisome proliferator-activated receptor delta (Homo sapiens) (UniProt Q03181); assay: qHTS assay to identify small molecule antagonists of the peroxisome proliferator-activated receptor delta (PPARd) signaling pathway (AID 743215; active = well fitted inhibition curve with a large enough effect in the signal ratio in the repeat runs, not every such curve was filed as active; the % refers to the signal ratio;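 also: cells stimulated with agonist L165041 at 300 nM final during compound exposure; series mostly up to about 62 µM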)
Summary of the method: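 HEK293H UAS-bla, PPARd; agonist L165041 300 nM final with cpd in DMSO; 37 C 17 h; FRET substrate, RT 2 h; fluorescence intensity.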

[16] = biological target: Bile acid receptor (Homo sapiens) (UniProt Q96RI1); assay: qHTS assay to identify small molecule antagonists of the farnesoid-X-receptor (FXR) signaling pathway (AID 743217; active = well fitted inhibition curve with a large enough effect in the signal ratio in the repeat runs, not every such curve was filed as active; the % refers to the signal ratio)
Bile acid receptor (Homo sapiens), sequence (Q96RI1 whole entry, looked up): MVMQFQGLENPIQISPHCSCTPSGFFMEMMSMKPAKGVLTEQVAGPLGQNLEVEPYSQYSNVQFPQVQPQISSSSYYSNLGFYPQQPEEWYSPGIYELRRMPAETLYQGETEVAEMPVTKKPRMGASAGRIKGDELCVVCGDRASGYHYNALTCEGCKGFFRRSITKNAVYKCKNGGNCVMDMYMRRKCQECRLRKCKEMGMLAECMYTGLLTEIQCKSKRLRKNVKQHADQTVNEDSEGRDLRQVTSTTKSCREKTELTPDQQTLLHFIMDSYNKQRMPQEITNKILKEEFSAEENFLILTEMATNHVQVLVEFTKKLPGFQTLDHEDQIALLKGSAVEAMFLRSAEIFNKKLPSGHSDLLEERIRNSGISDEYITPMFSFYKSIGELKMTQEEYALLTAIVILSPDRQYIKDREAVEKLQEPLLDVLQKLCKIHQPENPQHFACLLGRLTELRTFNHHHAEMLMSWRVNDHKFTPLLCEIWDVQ
Summary of the method: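 GeneBLAzer FXR-UAS-bla HEK 293T, CDCA-stimulated (50 uM final). Compound treatment 16 h, 37 °C. Detection: beta-lactamase cleavage of B/G FRET substrate, fluorescence.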

[17] = biological target: Bile acid receptor (Homo sapiens) (UniProt Q96RI1); assay: qHTS assay to identify small molecule agonists of the farnesoid-X-receptor (FXR) signaling pathway (AID 743220; active = well fitted activation curve with a large enough effect in the signal ratio in the repeat runs, not every such curve was filed as active; the % refers to the signal ratio; also: potency is read from the fitted curve at half-maximal effect)
Summary of the method: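 Beta-lactamase reporter under UAS control in GeneBLAzer FXR HEK 293T cells (5000/well) measured with LiveBLAzer FRET substrate after 2 h at room temperature. Compound exposure lasted 16 h at 37C.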

[18] = qHTS assay for small molecule activators of the heat shock response signaling pathway (AID 743210; active = well fitted activation curve with a large enough effect in the signal ratio in the repeat runs, with a control signal flat, not every such curve was filed as active; the % refers to the signal ratio;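 also: HeLa cells with beta-lactamase reporter driven by heat shock elements; series mostly up to about 63 µM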)
Summary of the method: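 Reporter gene assay: HeLa cells stably bearing an HSE-bla construct, compound treatment 5 h at 37 C, LiveBLAzer substrate 2.5 h at RT, fluorescence intensity.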

[19] = qHTS assay to identify small molecule that activate the aryl hydrocarbon receptor (AhR) signaling pathway - cell viability counter screen (AID 743086); also: nearly all actives have a fitted effect of over 45% in size; also: potency is read from the fitted curve at half-maximal effect
Summary of the method: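 HepG2-AhR-luc (HG2L7.5c1) cells, 4000/well, were preincubated 5 h at 37C, exposed to compound in qHTS format for 24 hr at 37C, then given CellTiter-Fluor for 30 min; viability was read as fluorescence in the reporter wells.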

[20] = biological target: Vitamin D3 receptor (Homo sapiens) (UniProt P11473); assay: qHTS assay to identify small molecule antagonists of the vitamin D receptor (VDR) signaling pathway (AID 743223; active = well fitted inhibition curve with a large enough effect in the signal ratio in the repeat runs, not every such curve was filed as active; the % refers to the signal ratio; also: potency is read from the fitted curve at half-maximal effect)
Summary of the method: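 Cells carrying a VDR-driven beta-lactamase reporter (VDR-bla) were co-treated with compound and 3 nM final 1alpha,25-dihydroxyvitamin D3 for 16 h at 37C; reporter activity was measured as FRET substrate fluorescence after 2 h at room temperature.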

Measured: Potency

Cc1cc(O)c(C(C)(C)C)cc1Sc1cc(C(C)(C)C)c(O)cc1C
inactive: [1]
active: [2] 10.9 µM | [3] 7.68 µM | [4] 10.9 µM | [5] 3.46 µM | [6] 8.69 µM | [7] 9.75 µM | [8] 4.36 µM

O=C(Nc1cccc([N+](=O)[O-])c1)c1cc2ccccc2cc1O
active: [1] 2.43 µM | [2] 0.195 µM | [10] 1.72 µM | [8] 1.23 µM
inactive: [9] | [3] | [4] | [11] | [6] | [12]

CC1(C)CCC(C)(C)c2cc(C(=O)Nc3ccc(C(=O)O)cc3)ccc21
inactive: [1] | [13] | [2] | [10] | [3] | [14] | [11] | [15] | [16] | [6] | [7]
active: [17] 43.6 µM

COCCCC/C(=N\OCCN)c1ccc(C(F)(F)F)cc1
inactive: [1] | [2] | [3] | [4] | [18] | [11] | [5] | [15] | [16] | [17] | [12] | [8]

CCCCCCCCCCCC(=O)NCCCN(C)C
inactive: [1]
active: [19] 54.5 µM | [3] 43.3 µM | [14] 21.9 µM | [5] 38.9 µM | [6] 34.7 µM | [7] 49 µM | [20] 27.5 µM | [8] 21.9 µM

CCOC(=O)O[C@H](C)OC(=O)c1ccc2c(c1)cc(C(=O)NC1CCN(C(C)C)CC1)n2Cc1cc(-c2ccc(Cl)s2)on1
active: [2] 10.2 µM | [3] 22.7 µM | [4] 22.9 µM | [14] 8.14 µM | [5] 18.2 µM | [6] 16.2 µM | [7] 45.8 µM | [20] 16.2 µM | [8] 14.5 µM
inactive: [1]

CCCCCCCCOc1ccccc1C(=O)Nc1ccc(C(=O)OCC[N+](C)(CC)CC)cc1
active: [3] 29.8 µM
inactive: [1] | [19] | [16] | [6] | [17] | [12] | [8]

Nc1c2ccccc2nc2ccccc12
active: [1] 11.9 µM and 13.5 µM | [10] 4.22 µM | [3] 24 µM | [11] 26.6 µM | [17] 9.44 µM
inactive: [2] | [14] | [5] | [6] | [7] | [8]

CC(C)n1nc(-c2cc3cc(O)ccc3[nH]2)c2c(N)ncnc21
active: [1] 3.76 µM | [19] 0.75 µM | [14] 13.3 µM | [8] 15 µM
inactive: [3] | [11] | [7]

O=C1Cc2cc(CCN3CCN(c4nsc5ccccc45)CC3)c(Cl)cc2N1
active: [14] 29.8 µM | [5] 26.6 µM
15 µM (active) and inactive: [1]
inactive: [19] | [4]

CC[C@H]1O[C@]2(CC[C@@H]1C)C[C@@H]1C[C@@H](C/C=C(\C)C[C@@H](C)/C=C/C=C3\CO[C@@H]4[C@H](O)C(C)=C[C@@H](C(=O)O1)[C@]34O)O2
inactive: [1]
active: [2] 19.3 µM | [3] 21.5 µM | [4] 6.85 µM | [14] 17.2 µM | [5] 15.3 µM | [6] 21.7 µM | [7] 17.2 µM | [8] 17.2 µM

[O-][n+]1ccccc1SSc1cccc[n+]1[O-]
active: [10] 3.66 µM | [14] 0.13 µM | [5] 0.206 µM | [6] 0.326 µM | [7] 0.206 µM | [8] 0.164 µM
inactive: [1] | [2] | [11]

CCCCCCCCCCn1cc[n+](CCCCCCCCCC)c1C
active: [2] 6.93 µM | [3] 19.4 µM | [4] 21.9 µM | [14] 7.77 µM | [5] 13.8 µM | [6] 39 µM | [7] 34.7 µM | [20] 19.5 µM | [8] 15.5 µM
inactive: [1]

O=c1c(-c2ccccc2)c1-c1ccccc1
active: [6] 9.44 µM | [7] 13.3 µM
inactive: [1] | [19] | [3] | [17]

O=C(OC[C@H]1O[C@@H](OC(=O)c2cc(O)c(O)c(OC(=O)c3cc(O)c(O)c(O)c3)c2)[C@H](OC(=O)c2cc(O)c(O)c(OC(=O)c3cc(O)c(O)c(O)c3)c2)[C@@H](OC(=O)c2cc(O)c(O)c(OC(=O)c3cc(O)c(O)c(O)c3)c2)[C@@H]1OC(=O)c1cc(O)c(O)c(OC(=O)c2cc(O)c(O)c(O)c2)c1)c1cc(O)c(O)c(OC(=O)c2cc(O)c(O)c(O)c2)c1
inactive: [1] | [6] | [7] | [12]
active: [19] 21.1 µM and 16.5 µM | [5] 13.2 µM

Oc1ccc(N=Nc2ccccc2)cc1
inactive: [2] | [3] | [4] | [18] | [11] | [15] | [6] | [7]
active: [1] 61.9 µM
